The record followed here is PubChem BioAssay.

Records with an inconclusive call do not appear. Active and inactive are the calls of the source. Unless noted, no cut-off is given here; in the data, nearly all actives have AC50 up to about 26 µM.

Experiment [1] can be described thus: growth inhibition of DIPG glioma cells, dose response, cell-based, SU-DIPG-XVII, MIPE5.0, CellTiter-Glo, qHTS (AID 1347060).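 For AC50: cells exposed to compound for 48 hours before viability readout.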 The conditions noted are these: SU-DIPG-XVII viability, CellTiter-Glo ATP luminescence. (In general: ATP-based viability assays read luminescence as a measure of living cells.)
Experiment [2] in a line: growth inhibition of DIPG glioma cells, dose response, cell-based, SU-DIPG-XIII, MIPE4.0, CellTiter-Glo, qHTS (AID 1347061; cut-off not given, nearly all actives have AC50 up to about 37 µM;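 note: cells exposed to compound for 48 hours before readout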). The conditions noted are these: SU-DIPG-XIII viability, CellTiter-Glo ATP luminescence.
Experiment [3] in a line: growth inhibition of DIPG glioma cells, dose response, cell-based, JHH-DIPG-1, MIPE4.0, CellTiter-Glo, qHTS (AID 1347062; cut-off not given, nearly all actives have AC50 up to about 27 µM;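 for AC50: cells exposed to compound for two days before readout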). The conditions noted are these: JHH-DIPG-1 viability, CellTiter-Glo ATP luminescence.
Experiment [4] can be described thus: growth inhibition of DIPG glioma cells, dose response, cell-based, SU-DIPG-IV, MIPE4.0, CellTiter-Glo, qHTS (AID 1347063; cut-off not given, nearly all actives have AC50 up to about 30 µM;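 note: compound exposure lasted 48 hours before the viability readout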). The conditions noted are these: SU-DIPG-IV viability, CellTiter-Glo ATP luminescence.
A short description of experiment [5]: growth inhibition of DIPG glioma cells, dose response, cell-based, SU-DIPG-XIII, MIPE5.0, CellTiter-Glo, qHTS (AID 1347064; cut-off not given, nearly all actives have AC50 up to about 23 µM;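 note: cells exposed to compound for 48 hours before the viability read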). As to conditions: SU-DIPG-XIII viability, CellTiter-Glo ATP luminescence.
Experiment [6] can be described thus: viability loss in pontine glioma line – cell-based, SU-DIPG-XXV, MIPE5.0, CellTiter-Glo, qHTS, dose response (AID 1347065).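 Note: cells exposed to compound for 48 hours before ATP readout.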 As to conditions: CellTiter-Glo ATP luminescence.
The nature of experiment [7]: JHH-DIPG-1 glioma cell viability, MIPE5.0 library, CellTiter-Glo luminescence, qHTS (AID 1347067).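 Note: cells exposed to compound for 48 hours before readout.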 As to conditions: JHH-DIPG-1 glioma viability, CellTiter-Glo ATP luminescence.
Experiment [8] can be described thus: SU-DIPG-VI glioma cell viability, MIPE4.0 library, CellTiter-Glo luminescence, qHTS (AID 1347066; cut-off not given, nearly all actives have AC50 up to about 30 µM;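 note: cells exposed to compound for 48 hours before readout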). As to conditions: CellTiter-Glo ATP luminescence.
Experiment [9] is described as follows: SU-DIPG-XXV glioma cell viability, MIPE5.0 library, qHTS (AID 1347068; cut-off not given, nearly all actives have IC50 up to about 30 µM;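 for IC50: cells exposed to compound for 48 hours before viability readout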). Background: Quantitative high-throughput screening tests each substance at several concentrations.
Experiment [10] can be described thus: sensitizers of A549 cells to miR-34 induction, primary screen, imaging, A549 dox-inducible miR-34, nuclei and caspase counts (AID 1347080;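 active = compounds whose cell count with miR-34 switched on is under 0.7 times the count with it off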). As to conditions: A549 miR-34 inducible, Hoechst nuclei count, 48 h.
Experiment [11] is described as follows: survival rescue of mitochondrial mutant cells in low glucose, primary screen, MELAS cybrids, Rieske KO mouse fibroblasts, CellTiter-Glo (AID 1508586;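 active = mean z-score across replicates of 1.96 or higher in either the MELAS or the Rieske mutant cell line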;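 note: z relative to plate mean and SD of compound and empty wells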).
The nature of experiment [12]: modifiers of HSF1 nuclear foci, imaging, Selleck Cancer Library (AID 1347162; in the data active = plate-normalised HSF1 focus index below about 0.46). The conditions noted are these: human cells, at 10 µM; SSMD: measured here: HSF1 foci SSMD mean; cell count: measured here: cell number; plate-normalised HSF1 focus index: stronger effect = lower value.
Experiment [13] can be described thus: LFS_MB_P medulloblastoma growth inhibition, cell-based, chromothripsis tumors, cisplatin or BGB combos (AID 1671449; in the data active = inhibition above about 80%;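 note: cells exposed for 96 hours; 0% = vehicle DMSO and 100% = killing by high DMSO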). As to conditions: LFS_MB_P medulloblastoma cells.
The nature of experiment [14]: HDN33 neuroblastoma growth inhibition, cell-based, chromothripsis tumors, cisplatin or BGB combos (AID 1671450; in the data active = inhibition above about 80%;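 note: cells exposed to compound for four days; 0% = vehicle DMSO and 100% = cell killing by high DMSO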). The conditions noted are these: HDN33 neuroblastoma cells, stronger effect = higher value.
Experiment [15] can be described thus: ICB984 medulloblastoma cell growth inhibition, synergistic combos for chromothripsis tumors, cisplatin or BGB combos (AID 1671451; call rule not given here;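 note: cells exposed for 96 hours before readout; 0% = vehicle DMSO and 100% = killing by high DMSO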). As to conditions: ICB984 medulloblastoma cells, drug combinations, stronger effect = higher value.
Experiment [16] can be described thus: HTB85 osteosarcoma cell growth inhibition, synergistic combos for chromothripsis tumors, BGB or cisplatin IC20 combos (AID 1671453; in the data active = inhibition above about 80%;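 note: cells exposed for 96 hours before readout; 0% = vehicle DMSO and 100% = high DMSO killing control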). The conditions noted are these: HTB85 osteosarcoma cells, drug combinations, stronger effect = higher value.
Experiment [17] can be described thus: MDA-MB-436 breast carcinoma cell growth inhibition, synergistic combos for chromothripsis tumors, BGB or cisplatin combos (AID 1671458; call rule not given here;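 note: cells exposed for 96 hours; 0% = vehicle DMSO and 100% = killing by high DMSO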). The conditions noted are these: MDA-MB-436 breast carcinoma growth inhibition, drug combinations, stronger effect = higher value.
Experiment [18] in a line: growth inhibition of BT084 medulloblastoma cells, cell-based, ICGC_MB145, cisplatin and BGB IC40 combos (AID 1671461; in the data active = inhibition above about 80%;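 note: cells exposed to drugs for 96 hours; 0% = vehicle DMSO and 100% = high DMSO full killing control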). As to conditions: drug combinations, stronger effect = higher value.
Experiment [19] in a line: growth inhibition of RCMB18 medulloblastoma cells, cell-based, cisplatin and BGB IC40 combos (AID 1671462; in the data active = inhibition above about 80%;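 note: cells exposed to compound for four days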). As to conditions: stronger effect = higher value.

For `Cc1ccc(C(=O)Nc2cccc(C(F)(F)F)c2)cc1-c1ccc2nc(NCCN3CCOCC3)ncc2c1`, the AC50 in experiment [1] was 2.35 µM (active); in experiment [2] it was 6.62 µM (active); in [3], 6.62 µM (active); in [4] it was 4.69 µM (active); in experiment [5], 3.72 µM (active); in [6], 2.09 µM (active). The AC50 in experiment [7] was 2.95 µM (active).
Take `CCNC(=O)CCC/C=C\C[C@@H]1[C@@H](/C=C/C(O)CCc2ccccc2)[C@@H](O)C[C@@H]1O` (stereo partly specified): the molecule was classed as inactive in [1], in experiment [2], in experiment [3], in [4], in [6] and in experiment [8]. Also, the outcome in experiment [7] and in experiment [9] was inactive.
On to `Cc1cc(Nc2ncnc3ccc(-c4ccc(CNCCS(C)(=O)=O)o4)cc23)ccc1Oc1ccn2ncnc2c1`, for which the AC50 in experiment [1] was 23.5 µM (active); in [2] it was 23.5 µM (active); in experiment [3], 18.7 µM (active); in [4], 14.8 µM (active); in [6] it was 16.6 µM (active); in experiment [8], 16.6 µM (active). For the same molecule, the AC50 in experiment [7] is 20.9 µM (active). The molecule was classed as inactive in experiment [9]. Also, the fold change in experiment [10] (stronger effect = lower value, cell number ratio, induced over uninduced) was 0.962 (inactive); in experiment [10] (measured here: relative caspase fold change +Dox/-Dox), 1.06. In addition, the cell count in experiment [10] (measured here: total cells with miR-34 induction, stronger effect = lower value) came to 7890; in experiment [10] (measured here: total cells without miR-34 induction), 8200. In addition, the z-score was 1.86 (inactive) in experiment [11] (MELAS cybrid survival, CellTiter-Glo 48 h, stronger effect = higher value) and -0.462 in experiment [11] (Rieske KO mouse fibroblast survival, CellTiter-Glo 72 h).
`Cc1ccc([N+](=O)[O-])cc1S(=O)(=O)N(C)/N=C/c1cnc2ccc(Br)cn12`: the AC50 is 0.132 µM (active) in experiment [1]; 0.0209 µM (active) in [2]; 0.0332 µM (active) in [3]; 0.0235 µM (active) in [4]; 0.118 µM (active) in experiment [6]; 0.132 µM (active) in experiment [8]. Moreover, the AC50 in [7] is 0.166 µM (active). For the same molecule, the IC50 in experiment [9] was 0.235 µM (active). The SSMD in experiment [12] stood at 7.37. The molecule further registered a cell count in experiment [12] of 7410. Besides, the plate-normalised HSF1 focus index in [12] was 1.46 (inactive). Also, the inhibition in experiment [13] (at 0.5 µM, stronger effect = higher value) was -21.6% (inactive); in [13] (measured here: combination with BGB IC20, at 0.005 µM), -7.86%; in experiment [13] (measured here: combination with BGB IC40, at 0.005 µM) it was -33.9%; in experiment [13] (measured here: combination with BGB IC40, at 0.05 µM) it was -17.7%; in experiment [13] (measured here: combination with cisplatin, at 0.5 µM, stronger effect = higher value) it was -8.16%; in experiment [13] (measured here: combination with cisplatin, at 5 µM, stronger effect = higher value) it was 118%. Moreover, the inhibition was 98.8% in experiment [14] (BGB combo, at 5 µM); 82.5% (active) in [14] (at 0.5 µM); 99.4% in [14] (cisplatin combo, at 5 µM); 82.3% in [14] (measured here: with BGB IC20 combination, at 0.5 µM); 89% in experiment [14] (measured here: with cisplatin IC20 combination, at 0.5 µM); 99.6% in [14] (single agent, at 5 µM). Besides, the inhibition in experiment [15] (BGB IC20 combo, at 0.005 µM) is 93.2%; in experiment [15] (BGB IC40 combo, at 0.005 µM) it was 89.9%; in experiment [15] (BGB IC40 combo, at 0.05 µM), 99.2%; in [15] (at 0.5 µM), -28.7% (inactive); in [15] (cisplatin combo, at 0.05 µM) it was 99.2%; in experiment [15] (cisplatin combo, at 0.5 µM), -32.2%. The inhibition in experiment [15] (cisplatin combo, at 5 µM) is -58%; in [15] (measured here: 5 uM single agent, at 5 µM) it was -16.2%; in [16] (at 0.5 µM), 84.8% (active); in [16] (measured here: with BGB IC20, at 0.5 µM), 92.6%; in experiment [16] (measured here: with BGB IC20, at 5 µM) it was 100%; in experiment [16] (measured here: with cisplatin IC20, at 0.5 µM), 90.8%. Further, the inhibition in [16] (measured here: with cisplatin IC20, at 5 µM) was 99.6%; in [16] (single agent, at 5 µM), 99.9%; in experiment [17] (at 0.5 µM) it was 77.8% (inactive); in experiment [17] (measured here: BGB combination, at 0.5 µM), 73.3%; in experiment [17] (measured here: BGB combination, at 5 µM) it was 54%; in experiment [17] (measured here: cisplatin combination, at 0.5 µM), 77.3%. Moreover, the inhibition is 74.2% in experiment [17] (measured here: cisplatin combination, at 5 µM); 17.8% (inactive) in experiment [18] (at 0.5 µM); 8.05% in [18] (cisplatin combination, at 0.5 µM); -42.9% in experiment [18] (cisplatin combination, at 5 µM); 16.7% in experiment [18] (measured here: BGB IC40 combination 0.05 uM, at 0.05 µM); -25% in experiment [18] (single agent, at 5 µM). The inhibition in experiment [19] (at 0.5 µM) is 68.3% (inactive); in experiment [19] (cisplatin combo, at 5 µM), 59.8%; in experiment [19] (measured here: BGB IC40 combination, at 0.05 µM), -12.7%; in experiment [19] (measured here: combination with cisplatin, at 0.5 µM), 58.3%; in [19] (single agent, at 5 µM), 76.8%.

The term AC50 denotes the concentration giving half of the maximal activity seen. The IC50 is the concentration needed to halve the response being measured. The inhibition is the drop in the measured response relative to a control, in per cent.
